Source: the supplement of paper PMC6288085
Counter-ions that a name gives are not always drawn. ± gives the uncertainty stated by the source.

test system: Caenorhabditis elegans N2; experiment: food intake (mean delta OD600 / animal over 72 h) with 50 uM loxapine co-treatment (OD600 units per animal); higher = more food eaten (less suppression of loxapine-induced hyperphagia); conditions: first compound 33 µM, loxapine concentration 50 µM
Protocol: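 C. elegans N2 adults (FUDR-sterilised, day 1) in 96-well plates fed gamma-irradiated bacteria. Each library drug (MedChemExpress FDA-approved library) at 33 uM was combined with loxapine at 50 uM. Food intake was measured as bacterial clearance: the change in OD600 from day 1 to 72 h, normalised per animal (mean over 14-21 wells of about 10-12 worms). Drugs flagged for bacterial lysis or sickness were excluded by the authors.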

Row | SMILES | food intake
1 | COc1ccc(CN2CCNCC2)c(OC)c1OC [trimetazidine (dihydrochloride)] + CN1CCN(C2=Nc3ccccc3Oc3ccc(Cl)cc32)CC1 [loxapine] | 0.0224 ± 0.003
2 | C[C@]12CCC(=O)C(O)=C1CC[C@@H]1[C@@H]2CC[C@]2(C)C(=O)CC[C@@H]12 [formestane] + CN1CCN(C2=Nc3ccccc3Oc3ccc(Cl)cc32)CC1 [loxapine] | 0.0217 ± 0.0021
3 | CCCCCCCCCCC(=O)O[C@H]1CC[C@H]2[C@@H]3CCC4=CC(=O)CC[C@]4(C)[C@H]3CC[C@]12C [testosterone (undecanoate)] + CN1CCN(C2=Nc3ccccc3Oc3ccc(Cl)cc32)CC1 [loxapine] | 0.0238 ± 0.0023
4 | Oc1cccc2cccnc12 [8-hydroxyquinoline] + CN1CCN(C2=Nc3ccccc3Oc3ccc(Cl)cc32)CC1 [loxapine] | 0.0224 ± 0.0032
5 | CCC1(c2cccc(O)c2)CCCCN(C)C1 (configuration not stated) [meptazinol (hydrochloride)] + CN1CCN(C2=Nc3ccccc3Oc3ccc(Cl)cc32)CC1 [loxapine] | 0.0231 ± 0.0039
6 | COc1cc2c(cc1OC)C1CC(=O)C(CC(C)C)CN1CC2 (configuration not stated) [tetrabenazine] + CN1CCN(C2=Nc3ccccc3Oc3ccc(Cl)cc32)CC1 [loxapine] | 0.0274 ± 0.017
7 | O=C(N/N=C/c1ccc([N+](=O)[O-])o1)c1cc([N+](=O)[O-])cc([N+](=O)[O-])c1O [nifursol] + CN1CCN(C2=Nc3ccccc3Oc3ccc(Cl)cc32)CC1 [loxapine] | 0.0249 ± 0.0032
8 | Cc1ccc(O)cc1.Cc1cccc(O)c1.Cc1ccccc1O [cresol] + CN1CCN(C2=Nc3ccccc3Oc3ccc(Cl)cc32)CC1 [loxapine] | 0.0212 ± 0.0037
9 | CN1[C@@H]2CC(O)C[C@H]1[C@@H]1O[C@@H]12 (some centres not stated) [scopine (hydrochloride)] + CN1CCN(C2=Nc3ccccc3Oc3ccc(Cl)cc32)CC1 [loxapine] | 0.00616 ± 0.012
10 | C=CCN1CC[C@]23c4c5ccc(O)c4O[C@H]2C(=O)CC[C@@]3(O)[C@H]1C5 [naloxone (hydrochloride)] + CN1CCN(C2=Nc3ccccc3Oc3ccc(Cl)cc32)CC1 [loxapine] | 0.0254 ± 0.0053
11 | C[N+](C)(C)CCCCCCCCCC[N+](C)(C)C [decamethonium (bromide)] + CN1CCN(C2=Nc3ccccc3Oc3ccc(Cl)cc32)CC1 [loxapine] | 0.0222 ± 0.0054
12 | O=[N+]([O-])C(Br)(CO)CO [bronopol] + CN1CCN(C2=Nc3ccccc3Oc3ccc(Cl)cc32)CC1 [loxapine] | 0.0259 ± 0.0077
